Drawing on PMC7862700, “An all-to-all approach to the identification of sequence-specific readers for epigenetic DNA modifications on cytosine”, this text covers binding signal for seven sequences.

Common to all, as to experiment: DAPPL (digital affinity profiling via proximity ligation, sequencing); 10 mM Tris-HCl pH 7.5, 50 mM NaCl, 1 mM DTT, 4% glycerol, room temperature, 30 min; GST-TFs on glutathione beads, 16-mer random dsDNA library, 0.1% formaldehyde crosslink after washing; high values mean tight binding
Common to all, as to details: protein: recombinant; tags: N-terminal GST; dsDNA, one strand shown

Assay [1] concerns the target T1, ERF (Homo sapiens, UniProt P50548 1-548).
T1 sequence: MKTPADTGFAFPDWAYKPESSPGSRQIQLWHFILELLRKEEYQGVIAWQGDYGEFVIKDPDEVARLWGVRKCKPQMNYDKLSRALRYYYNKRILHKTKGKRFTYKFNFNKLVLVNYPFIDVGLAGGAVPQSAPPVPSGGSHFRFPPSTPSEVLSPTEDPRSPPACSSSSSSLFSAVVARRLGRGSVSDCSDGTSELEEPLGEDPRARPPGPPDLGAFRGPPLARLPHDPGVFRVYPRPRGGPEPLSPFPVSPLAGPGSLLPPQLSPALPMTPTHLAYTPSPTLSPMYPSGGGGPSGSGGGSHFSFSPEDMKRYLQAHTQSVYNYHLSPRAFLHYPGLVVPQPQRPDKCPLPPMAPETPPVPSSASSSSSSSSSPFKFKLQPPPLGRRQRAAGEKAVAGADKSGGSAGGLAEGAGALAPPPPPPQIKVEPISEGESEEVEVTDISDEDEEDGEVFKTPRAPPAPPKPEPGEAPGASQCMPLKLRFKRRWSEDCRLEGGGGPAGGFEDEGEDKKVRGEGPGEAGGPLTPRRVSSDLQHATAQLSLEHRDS
The procedure, abridged: (§1)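 Pools of DNA-barcoded human transcription factors, expressed in yeast as GST fusions on glutathione beads and combined with a tag-only sample, were incubated with 200 nmole of a 16-mer random double-stranded DNA library. Incubation took 30 min at room temperature in Tris/NaCl/DTT/glycerol buffer and was followed by washing, 0.1% formaldehyde crosslinking, proximity ligation (BsaI/T4 ligase, 1 h, 37 °C), PCR amplification and sequencing on an Illumina NextSeq500. Binding signal is the ratio of a hexamer's read frequency for a factor to its frequency for the tag-only sample.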

The target of assay [2] is T2, ETV3L (Homo sapiens, UniProt Q6ZN32 1-361).
T2 sequence: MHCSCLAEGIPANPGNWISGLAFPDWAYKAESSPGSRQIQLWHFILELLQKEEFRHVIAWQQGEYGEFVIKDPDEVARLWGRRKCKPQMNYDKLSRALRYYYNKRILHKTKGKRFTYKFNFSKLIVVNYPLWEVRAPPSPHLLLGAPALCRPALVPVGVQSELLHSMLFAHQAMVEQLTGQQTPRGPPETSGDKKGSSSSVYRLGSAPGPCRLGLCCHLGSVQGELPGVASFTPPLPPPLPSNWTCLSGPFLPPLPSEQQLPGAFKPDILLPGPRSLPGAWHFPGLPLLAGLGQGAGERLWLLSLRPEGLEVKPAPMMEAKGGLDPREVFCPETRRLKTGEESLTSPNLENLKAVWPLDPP
A digest of the protocol:
as §1

The target in assay [3] is T3, ETS2 (Homo sapiens, UniProt P15036 1-469).
T3 sequence: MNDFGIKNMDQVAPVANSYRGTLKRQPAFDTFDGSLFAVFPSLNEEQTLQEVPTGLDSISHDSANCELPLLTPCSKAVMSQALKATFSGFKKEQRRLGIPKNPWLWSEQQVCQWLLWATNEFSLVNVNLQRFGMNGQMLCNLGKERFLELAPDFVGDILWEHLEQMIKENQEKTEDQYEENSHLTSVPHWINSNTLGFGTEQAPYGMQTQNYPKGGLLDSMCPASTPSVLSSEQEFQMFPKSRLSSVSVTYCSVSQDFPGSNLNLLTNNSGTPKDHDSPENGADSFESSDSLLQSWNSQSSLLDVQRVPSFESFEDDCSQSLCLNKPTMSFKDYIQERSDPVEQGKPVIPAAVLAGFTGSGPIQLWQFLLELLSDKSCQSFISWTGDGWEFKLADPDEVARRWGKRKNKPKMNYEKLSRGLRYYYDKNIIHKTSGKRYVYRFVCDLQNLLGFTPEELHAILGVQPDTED
The procedure, abridged: as §1

Assay [4] concerns the target T4, SPDEF (Homo sapiens, UniProt O95238 1-335).
T4 sequence: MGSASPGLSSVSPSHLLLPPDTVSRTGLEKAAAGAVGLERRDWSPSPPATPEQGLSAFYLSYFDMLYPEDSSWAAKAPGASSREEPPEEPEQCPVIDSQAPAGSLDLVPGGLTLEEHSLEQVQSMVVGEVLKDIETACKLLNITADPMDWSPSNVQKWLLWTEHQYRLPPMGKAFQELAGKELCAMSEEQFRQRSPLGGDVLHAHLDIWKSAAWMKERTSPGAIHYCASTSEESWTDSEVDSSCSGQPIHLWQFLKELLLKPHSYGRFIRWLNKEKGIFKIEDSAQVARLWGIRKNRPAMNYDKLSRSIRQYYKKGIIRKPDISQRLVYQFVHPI
A digest of the protocol: as §1

The target in assay [5] is T5, ELF5 (Homo sapiens, UniProt Q9UKW6-2 1-255).
T5 sequence: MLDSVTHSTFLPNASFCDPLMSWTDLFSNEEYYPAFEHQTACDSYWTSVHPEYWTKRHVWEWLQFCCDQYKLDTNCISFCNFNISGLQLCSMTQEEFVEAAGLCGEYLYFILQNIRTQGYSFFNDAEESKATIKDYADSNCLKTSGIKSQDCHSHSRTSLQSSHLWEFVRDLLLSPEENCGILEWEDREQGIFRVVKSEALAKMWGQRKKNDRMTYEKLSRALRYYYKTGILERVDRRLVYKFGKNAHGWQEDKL
The procedure, abridged: as §1

In assay [6] the target is T6, ETV3 (Homo sapiens, UniProt P41162-2 1-143).
T6 sequence: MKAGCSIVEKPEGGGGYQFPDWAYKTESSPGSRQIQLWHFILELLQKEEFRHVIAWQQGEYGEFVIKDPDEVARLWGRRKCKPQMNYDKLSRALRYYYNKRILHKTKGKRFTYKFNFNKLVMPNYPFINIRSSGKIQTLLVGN
The procedure, abridged:
as §1

For assay [7], the target named is ETV6 (Homo sapiens, UniProt P41212 1-452). A digest of the protocol:
as §1

In assay [8] the target is T7, ETV7 (Homo sapiens, UniProt Q9Y603 1-341).
T7 sequence: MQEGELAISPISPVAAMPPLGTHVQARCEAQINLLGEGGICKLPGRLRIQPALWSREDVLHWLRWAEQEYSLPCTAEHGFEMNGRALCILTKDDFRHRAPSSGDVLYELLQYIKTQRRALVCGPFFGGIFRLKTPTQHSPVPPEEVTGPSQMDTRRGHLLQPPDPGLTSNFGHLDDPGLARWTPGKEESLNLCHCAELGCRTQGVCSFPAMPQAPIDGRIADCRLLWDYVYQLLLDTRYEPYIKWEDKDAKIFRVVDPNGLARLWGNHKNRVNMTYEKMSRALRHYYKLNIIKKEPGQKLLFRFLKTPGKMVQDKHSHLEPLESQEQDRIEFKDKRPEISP
A digest of the protocol:
as §1

ETV6, sequence (P41212 whole entry): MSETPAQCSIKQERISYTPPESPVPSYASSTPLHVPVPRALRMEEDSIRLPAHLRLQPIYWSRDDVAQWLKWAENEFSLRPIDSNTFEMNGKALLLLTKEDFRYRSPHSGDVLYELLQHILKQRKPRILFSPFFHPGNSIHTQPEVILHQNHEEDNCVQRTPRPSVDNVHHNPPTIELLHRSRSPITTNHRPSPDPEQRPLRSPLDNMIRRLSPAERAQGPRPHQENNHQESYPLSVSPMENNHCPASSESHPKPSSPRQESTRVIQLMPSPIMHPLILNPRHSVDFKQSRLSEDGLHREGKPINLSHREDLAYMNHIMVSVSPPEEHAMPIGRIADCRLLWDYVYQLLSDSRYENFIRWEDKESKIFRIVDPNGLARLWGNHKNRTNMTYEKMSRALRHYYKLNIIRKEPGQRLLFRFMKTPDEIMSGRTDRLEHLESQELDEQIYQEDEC

On to TAGGTT, for which the binding signal was 1.06 fold enrichment (6-mer frequency, TF over GST control) in assay [1]; 1.08 fold enrichment (6-mer frequency, TF over GST control) in assay [2]; 1.06 fold enrichment (6-mer frequency, TF over GST control) in assay [3]; 1.17 fold enrichment (6-mer frequency, TF over GST control) in assay [4]; 1.06 fold enrichment (6-mer frequency, TF over GST control) in assay [5]; 1.14 fold enrichment (6-mer frequency, TF over GST control) in assay [6]. Also, the binding signal in assay [7] is 1.16 fold enrichment (6-mer frequency, TF over GST control).
With CGAGCT, the binding signal in assay [1] is 1.09 fold enrichment (6-mer frequency, TF over GST control); in assay [2] it was 1.02 fold enrichment (6-mer frequency, TF over GST control); in assay [3] it was 1.07 fold enrichment (6-mer frequency, TF over GST control); in assay [4], 1.04 fold enrichment (6-mer frequency, TF over GST control); in assay [8] it was 1.02 fold enrichment (6-mer frequency, TF over GST control); in assay [6] it was 1.06 fold enrichment (6-mer frequency, TF over GST control). Further, the binding signal in assay [7] was 1.01 fold enrichment (6-mer frequency, TF over GST control).
For GCATTC, the binding signal in assay [1] is 1.16 fold enrichment (6-mer frequency, TF over GST control); in assay [2], 1.07 fold enrichment (6-mer frequency, TF over GST control); in assay [3], 1.08 fold enrichment (6-mer frequency, TF over GST control); in assay [4], 1.1 fold enrichment (6-mer frequency, TF over GST control); in assay [5] it was 1.06 fold enrichment (6-mer frequency, TF over GST control); in assay [6], 1.17 fold enrichment (6-mer frequency, TF over GST control). Besides, in assay [7], the binding signal is 1.19 fold enrichment (6-mer frequency, TF over GST control).
For the sequence AGCCCT, the binding signal in assay [1] is 1.11 fold enrichment (6-mer frequency, TF over GST control); in assay [2], 1.12 fold enrichment (6-mer frequency, TF over GST control); in assay [3], 1.16 fold enrichment (6-mer frequency, TF over GST control); in assay [4], 1.07 fold enrichment (6-mer frequency, TF over GST control); in assay [5], 1.08 fold enrichment (6-mer frequency, TF over GST control); in assay [6], 1.15 fold enrichment (6-mer frequency, TF over GST control). In addition, in assay [7], the binding signal is 1.11 fold enrichment (6-mer frequency, TF over GST control).
Turning to CGCCTA, the binding signal in assay [1] was 1.15 fold enrichment (6-mer frequency, TF over GST control); in assay [2], 1.25 fold enrichment (6-mer frequency, TF over GST control); in assay [3], 1.19 fold enrichment (6-mer frequency, TF over GST control); in assay [4], 1.15 fold enrichment (6-mer frequency, TF over GST control); in assay [5], 1.18 fold enrichment (6-mer frequency, TF over GST control); in assay [6], 1.2 fold enrichment (6-mer frequency, TF over GST control). Besides, the binding signal in assay [7] was 1.14 fold enrichment (6-mer frequency, TF over GST control).
With CACAAT, the binding signal in assay [1] was 1.18 fold enrichment (6-mer frequency, TF over GST control); in assay [2], 1.08 fold enrichment (6-mer frequency, TF over GST control); in assay [3] it was 1.13 fold enrichment (6-mer frequency, TF over GST control); in assay [4], 1.07 fold enrichment (6-mer frequency, TF over GST control); in assay [5], 1.06 fold enrichment (6-mer frequency, TF over GST control); in assay [6], 1.12 fold enrichment (6-mer frequency, TF over GST control). Moreover, in assay [7], the binding signal is 1.09 fold enrichment (6-mer frequency, TF over GST control).
Regarding CTCAGA, the binding signal is 1.21 fold enrichment (6-mer frequency, TF over GST control) in assay [1]; 1.06 fold enrichment (6-mer frequency, TF over GST control) in assay [2]; 1.02 fold enrichment (6-mer frequency, TF over GST control) in assay [3]; 1.11 fold enrichment (6-mer frequency, TF over GST control) in assay [4]; 1.03 fold enrichment (6-mer frequency, TF over GST control) in assay [5]; 1.01 fold enrichment (6-mer frequency, TF over GST control) in assay [6]. Moreover, the binding signal in assay [7] was 1.13 fold enrichment (6-mer frequency, TF over GST control).
